CHOP inh: blocks CHOP induction under ER stress. CHO-K1 CHOP-promoter luciferase, tunicamycin-induced, 15-18 h. inhibition, % at 10 µM. 220,000 tested, 3.8% active;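 active = compounds that reduced the stress-induced luciferase reporter signal by more than about 70% of percent inhibition, limit read from the data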
L major viab: reduces viability of Leishmania major promastigotes | inhibition, % at 10 µM | 200,000 tested, 9% active | resazurin fluorescence viability | AID 1063; in the data active = inhibition above about 50%;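 note: promastigotes grown with compound for 44 hours at 28 °C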
WT yeast gro inh: growth inhibition of WT yeast, mitochondrial fusion screen; mitochondrial fusion phenotypic screen, WT strain; inhibition, % at 10 µM; 190,000 tested, 2.1% active; in the data active = inhibition above about 58%; tested in S. cerevisiae
Arbovirus anti: blocks arbovirus infection | 200,000 tested, 0.37% active | inhibition, % at 10 µM | arbovirus infection cell-based antiviral screen; in the data active = inhibition above about 30%
Numbers stand for hits; - = inactive; . = no result given. Sampled rows, rich in hits. Any-hit rate of the full collection: about 12%.

SMILES | CHOP inh | L major viab | WT yeast gro inh | Arbovirus anti
NS(=O)(=O)c1cccc(NS(=O)(=O)c2cccc(C(F)(F)F)c2)c1 | - | . | . | .
Fc1ccc(C2CCCN2Cc2nc(Cc3ccccc3)no2)cc1 (centres undefined) | - | - | - | -
CC1=C(C(=O)OCc2ccc3c(c2)OCO3)C(c2cccc([N+](=O)[O-])c2)NC(=O)N1 (centres undefined) | - | - | - | -
Cc1cccc(OCCCC(=O)Nc2ccc3c(c2)OCO3)c1 | - | - | 74 | -
COC(=O)C1=C(C(=O)OC)[C@@H]2N(Cc3ccccc3)c3ccccc3[C@@]23C[C@@H](C(=O)OC)N=C3N1 | - | . | . | .
Cc1sc2ncnc(NCCCn3ccnc3)c2c1C | - | 55 | - | -
COc1cccc(CC2(CO)CCCN(Cc3sc(N4CCCC4)nc3Cl)C2)c1 (centres undefined) | - | - | - | -
COc1ccc(-n2ncc3c(N4CCN(Cc5ccccc5)CC4)ncnc32)cc1 | - | 67 | - | -
CCOC(=O)Cc1csc(NC(=O)CSc2nnc(-c3ccc(F)cc3)o2)n1 | 78 | - | - | -
CC(C)CC(=O)Nc1ccc(F)c(Cl)c1 | 90 | 60 | - | -
Cc1cc(C)c2c(N)c(C(=O)c3ccc(Cl)cc3Cl)sc2n1 | - | 100.1 | - | -
Cc1nn(Cc2ccccc2)c(Cl)c1/C=C1\NC(=S)NC1=O | - | - | - | -
CCC1(C)CC2(CCCN(CCC(=O)c3ccccc3)C2)CCO1 (centres undefined) | - | 69 | - | -
Cn1c(=O)c(C(=O)CN2CCN(S(=O)(=O)c3ccccc3)CC2)c(N)n(Cc2ccccc2)c1=O | - | 71 | - | -
CCn1nc(C)c(CNCc2cn[nH]c2-c2cc3ccccc3o2)c1C | - | . | . | .
CCOC1=NN(c2ncc(C(F)(F)F)cc2Cl)C(=O)/C1=C/N(C)C | - | - | - | -
COc1cccc(C(=O)C2CCCN(Cc3cccn3-c3cccnc3)C2)c1 (centres undefined) | - | 89 | - | -
COc1ccc(/C=C/C(=O)C2CC2)cc1COc1cccc(C)c1C | - | . | . | .
COC(CNc1ccc([N+](=O)[O-])c(NCC(OC)OC)c1C#N)OC | - | . | . | .
CCOC(=O)c1nnn(-c2nonc2N)c1-c1ccc(F)cc1 | - | - | - | -
Cc1nc(SCC(=O)Nc2ccccc2C(F)(F)F)c(C#N)c(C)c1CC(=O)c1ccc(Br)cc1 | 88 | - | - | -
Cc1ccc2c(=O)[nH]c(Cc3ccccc3C(=O)O)nc2c1 | - | . | . | .
COc1cc(NC(=S)NN2CCN(C)CC2)cc(OC)c1OC | - | - | - | -
COc1cccc(CN2C[C@]34C=C[C@@H](C[C@@H]3S2(=O)=O)O4)c1 | - | . | . | .
Cn1c(CNc2ccccc2O)nc2ccccc21 | - | 89 | - | -
SMILES | CHOP inh | L major viab | WT yeast gro inh | Arbovirus anti
COc1ccc(NC(=S)NC(NC(=O)c2ccc(Cl)cc2Cl)C(Cl)(Cl)Cl)c([N+](=O)[O-])c1 (centres undefined) | - | - | 68 | -
CCCCN(CC)Cc1ccc(CNC(=O)Nc2ccc(OCC)cc2)o1 | - | 99 | - | -
COc1c(OC(C)=O)ccc(/C=C/c2ccc3ccccc3n2)c1[N+](=O)[O-] | - | - | 67.9 | -
O=C(Nc1ccc2nc(-c3cccs3)c(-c3cccs3)nc2c1)NC1CC1 | 92 | 64 | - | -
Cc1nc(-c2ccccc2Cl)sc1C(=O)/C=C/N(C)C | - | - | - | -
Cc1cc(C)c2c(N)c(C(=O)c3cccc(Cl)c3)sc2n1 | - | 100.2 | - | -
O=S(=O)(NN1CCOCC1)c1ccc(Cl)s1 | - | - | - | -
Cc1cccc(N(C(=O)c2nsc(Cl)c2Cl)C(C(=O)NC2CCCC2)c2ccc(O)cc2)c1C (centres undefined) | - | 98.0 | - | -
CC1=C(/C=C/C(C)=N\NC(=O)c2ccncc2)C(C)(C)CCC1 | - | 81 | - | -
CN(C)C(=O)/C(C#N)=C\c1cc(Br)c(Sc2ccc(Cl)cc2)o1 | 80 | - | 88 | -
COc1ccc(C(=O)NCc2ccc3[nH]c(C)cc3c2)cc1OC | - | - | - | -
CN1CCC(OC(=O)COc2ccc(Br)cc2)CC1 | - | - | - | -
COc1ccccc1/C=C/C=N/n1c(-c2ccccn2)n[nH]c1=S | - | . | . | .
O=C1NC(=O)/C(=C\c2ccc(N3CCOCC3)o2)N1 | - | - | - | -
CC1CCN(CC(O)COCCC23CC4CC(CC(C4)C2)C3)CC1 (centres undefined) | - | 95 | - | -

Assay outcomes from PubChem BioAssay.
